This is an account of results in PubChem BioAssay AID1347416 (National Center for Advancing Translational Sciences (NCATS), 2020).

Molecules are shown by their SMILES. Screen size: about 4,100 compounds; about 1,600 (39%) were called active. About 25% were inconclusive and are not listed. Calls follow the shape of the dose curve; as a rule, active = well fitted inhibition curve with a large enough effect; inconclusive = small, poorly fitted or top-dose-only effect; inactive = no such curve, though single readings can be large or run the other way. The list shows a part of the results.
Potency is read from the fitted curve at half-maximal effect.

A short description of the experiment: qHTS Validation assay for Inhibitors of Plasmodium falciparum Dd2 growth in vitro. Also: nearly all actives have a fitted effect of over 70% in size. The settings on record: P. falciparum Dd2 in RBCs, SYBR Green growth, 72 h; series mostly up to 28.7 µM. The procedure, abridged: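 P. falciparum Dd2-infected red blood cells (2.5% hematocrit, 0.3% parasitemia) grown 72 h at 37 °C under 5% O2 with compounds in a titration, 29 uM to 0.5 nM final. Growth read as SYBR Green-1 fluorescence after ~16 h lysis; artesunate 300 nM as positive control.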
As for `O=C1NC(=NC2CCCC2)C2(CCN(Cc3ccccc3)C2)N1c1cc(F)cc(F)c1` (stereo not given), the Potency was 7.5 µM (active).

Consider `CC(=O)N1CCN(c2nc3c(s2)CC(C(=O)NCc2cccc(Cl)c2)CC3)CC1` (stereo not given), for which the Potency result was “inactive”.

Regarding `O=C(NCc1ccc(C(F)(F)F)cc1F)[C@H]1CCC[C@@H](O)C1`, the Potency entry was “inactive”.

In the case of `Cc1cc(C)c(CNC(=O)c2cc(-c3ccnn3C)cc3c2OCCN3C(C)C)c(=O)[nH]1`, the Potency is 15.3 µM (active).

Take `Cc1nn2c(c1-c1ccccc1Oc1ccccc1)N(Cc1cccc(O)c1)CCC2`: the Potency is 10.9 µM (active).

On to `CN(CC1CCN(CCc2ccc(Cl)cc2)CC1)C(=O)c1ccccc1C#N`, for which the Potency result is “inactive”.

As for `Cc1noc(C)c1COC(=O)/C=C/c1ccc(Cl)cc1`, the Potency result is “inactive”.

Regarding `O=C1CC(c2ccccc2)N(Cc2ccncc2)CCCN(S(=O)(=O)c2cccs2)CCN1` (stereo not given), the Potency is 6.68 µM (active).

In the case of `CC(C)c1ccc(-c2noc(SCC(=O)N3CCN(c4ccc(F)cc4)CC3)n2)cc1`, the Potency is 0.668 µM (active).

Turning to `CN(C)c1nc2c(c(=O)[nH]1)CCN(Cc1ccc(Br)cc1)CC2`, the Potency is 13.3 µM (active).

As to `CC(=O)Oc1c(-c2ccc(NC(=O)CC(C)C)cc2)c(-c2ccc(F)cc2)nn1-c1ccc(F)cc1`, the Potency was 13.3 µM (active).

On to `CCOC(=O)Cn1c(=O)oc2cc(S(=O)(=O)N3CCCC(C)C3)ccc21` (stereo not given), for which the Potency entry was “inactive”.

For the compound `CCn1c2c(c(=N)c3ccccc31)CCC2`, the Potency was 6.68 µM (active).

Turning to `CCc1ccc(Oc2c(C(F)(F)F)oc3c(CN4CCN(CC)CC4)c(O)ccc3c2=O)cc1`, the Potency is 0.376 µM (active).

For the compound `CCSc1nc(CC(=O)NCc2ccc(S(N)(=O)=O)cc2)cs1`, the Potency entry was “inactive”.

Take `O=c1nc2ccccn2c2ccc(S(=O)(=O)N3CCCCC3)cc12`: the Potency result was “inactive”.

For `COc1ccccc1Nc1cnc2ccc(-c3ccc(OC)c(OC)c3)nn12`, the Potency was 1.53 µM (active).

In the case of `O=C(c1nnc(CN2CCC(F)(F)CC2)n1-c1cccnc1)N1CCC[C@@H]1C(c1ccccc1)c1ccccc1`, the Potency is 15 µM (active).

With `CCn1nc(C)cc1C(=O)N1Cc2cnn(Cc3ccc(F)cc3)c2C1`, the Potency entry is “inactive”.

For the compound `COc1cccc(NC(=O)c2ccc3c(c2)NC(C)(CCCCN2CCOCC2)CO3)c1` (stereo not given), the Potency result is “inactive”.

On to `c1ccc(CCNc2ccnc3cc4ccccc4cc23)cc1`, for which the Potency is 1.68 µM (active).

For the compound `O=C(N[C@H]1CCN2C(=O)c3ccccc3NC(=O)[C@@H]2C1)c1cccs1`, the Potency entry is “inactive”.

With `COc1ccc(S(=O)(=O)N2CCc3cc(OC)c(OC)cc3C2)cc1`, the Potency entry is “inactive”.

For the compound `Cc1cccc(CN2CCCC(O)(CNCc3ncccc3C)C2=O)c1` (stereo not given), the Potency is 16.8 µM (active).

As to `COCCn1c(C)cnc1CC1CCN(C(=O)Nc2ccccc2F)C1` (stereo not given), the Potency result was “inactive”.

Consider `Cc1ccc(NC(=O)CSc2nc(-c3ccco3)cc(C(F)(F)F)n2)c(C)c1`, for which the Potency entry was “inactive”.

With `CNC(=O)c1ccsc1NC(=O)CCS(=O)(=O)c1ccccc1`, the Potency result is “inactive”.

For the compound `COCCN1C(=O)CS(=O)(=O)C12CCN(C(=O)c1cc(C)ccc1C)CC2`, the Potency entry is “inactive”.

Take `COc1ccc(OCCn2cc(C(=O)c3ccco3)c3ccccc32)cc1`: the Potency is 2.11 µM (active).

As for `CC(=O)Nc1ccc(CN2CCC3(CC2)CNc2ccccc2[S+](=O)([O-])N3)cc1`, the Potency result was “inactive”.

Consider `CC(=O)N1CCCC(c2nn(C)c(=O)n2C2CCCC2)C1` (stereo not given), for which the Potency entry is “inactive”.

Take `CCCC1=Nc2cc(C(=O)NCCCN3CCCCC3CC)ccc2Sc2ccc(C)cc21` (stereo not given): the Potency is 9.44 µM (active).

`CN(C)C(=O)C1CN(C(=O)Nc2cccc(Br)c2)CC12CCOCC2` (stereo not given): the Potency result is “inactive”.

In the case of `CCn1cc(S(=O)(=O)N2CCCOCCNC(=O)[C@@H]3CCC[C@@H]32)cn1`, the Potency entry is “inactive”.

As for `CCN1CCC(Nc2ccnc3cc(Cl)ccc23)CC1`, the Potency is 0.188 µM (active).

Regarding `CC(C)(C)c1ccc(C(=O)N2CCCC(c3nc4c(nnn4Cc4cccc(F)c4)c(=O)[nH]3)C2)cc1` (stereo not given), the Potency is 16.8 µM (active).

With `COc1ccc(NC2=C(c3ccc(C(F)(F)F)cc3)C(=O)c3ccccc32)cc1`, the Potency is 2.11 µM (active).

Turning to `COc1ccc(/C(C)=N/NC(=S)NCCc2ccccc2)c(O)c1`, the Potency is 3.35 µM (active).

With `CC(C)[N+](C)(C)CC(O)COc1cccc2ccccc12` (stereo not given), the Potency entry was “inactive”.

As to `COc1ccccc1N1CCN(CCCNC(=O)c2cnn(-c3ccccc3Cl)c2C2CCN(C(=O)OC(C)(C)C)CC2)CC1`, the Potency was 2.37 µM (active).

On to `CC(Sc1nc2cc([N+](=O)[O-])ccc2n1-c1cccc(C(F)(F)F)c1)C(=O)NC(N)=O` (stereo not given), for which the Potency entry is “inactive”.

As for `O=C(CN1CCN(C(=O)c2ccco2)CC1)Nc1cc(Cl)ccc1Cl`, the Potency is 5.96 µM (active).

On to `O=C(c1ccccc1-c1ccccc1)N1CCC(c2ncc[nH]2)CC1`, for which the Potency entry is “inactive”.

For the compound `Cc1c(CN2CC(Oc3ccccc3C(=O)NCc3ccccc3)C2)cnn1C`, the Potency was 4.22 µM (active).

As to `CN1Cc2ccc(Nc3ccccc3)nc2C(C)(C(=O)NCc2ccc3c(c2)OCO3)C1` (stereo not given), the Potency is 13.7 µM (active).

Take `O=C1[C@H]2CN(Cc3cc(F)ccc3F)C[C@H]2C(=O)N1Cc1ccc2c(c1)OCO2`: the Potency result is “inactive”.

Consider `O=C(Nc1ccc2c(N3CCCCC3)ncnc2c1)c1cc(F)cc(F)c1`, for which the Potency was 1.88 µM (active).

On to `CCCC1c2nccn2CCCN1C(=O)c1cnco1` (stereo not given), for which the Potency result was “inactive”.

Take `Cc1ccsc1C(=O)N1CCC(n2cc(-c3nc(C(C)C)no3)nn2)CC1`: the Potency entry is “inactive”.

For `CC1=C[C@@H](CNC2CC2)[C@H](C(C)C)C[C@H]1Cc1nnc(-c2ccc(C)cc2)o1`, the Potency is 17.2 µM (active).

In the case of `COc1ccc(C(=O)Nc2ccc([C@H]3OCC(=O)N(C(C)C)[C@@H]3CO)cc2)cc1`, the Potency entry was “inactive”.

In the case of `O=C(NCc1ccc(Cl)cc1)C1CCN(S(=O)(=O)c2cccc3nonc23)CC1`, the Potency result was “inactive”.

Take `Oc1ccc(-c2n[nH]c(=S)n2-c2ccc3c(c2)OCCO3)c(O)c1`: the Potency was 2.66 µM (active).

Regarding `CN(Cc1ccccc1)Cc1cc(C[C@@H]2CC[C@H](O)[C@@H](CNCc3ccccc3)O2)no1`, the Potency was 4.73 µM (active).

`O=C(CCl)Nc1cccc(-c2cnc3ccccc3n2)c1`: the Potency is 6.68 µM (active).
